Assay results as given in article PMC7862700, “An all-to-all approach to the identification of sequence-specific readers for epigenetic DNA modifications on cytosine”.

What was measured:
Experiment in all cases: DAPPL (digital affinity profiling via proximity ligation, sequencing); 10 mM Tris-HCl pH 7.5, 50 mM NaCl, 1 mM DTT, 4% glycerol, room temperature, 30 min; GST-TFs on glutathione beads, 16-mer random dsDNA library, 0.1% formaldehyde crosslink after washing; high values mean tight binding
Conditions in all cases: protein: recombinant; tags: N-terminal GST; dsDNA, one strand shown
FLI1 = target: T1, FLI1 (Homo sapiens, UniProt Q01543 1-452)
T1 sequence: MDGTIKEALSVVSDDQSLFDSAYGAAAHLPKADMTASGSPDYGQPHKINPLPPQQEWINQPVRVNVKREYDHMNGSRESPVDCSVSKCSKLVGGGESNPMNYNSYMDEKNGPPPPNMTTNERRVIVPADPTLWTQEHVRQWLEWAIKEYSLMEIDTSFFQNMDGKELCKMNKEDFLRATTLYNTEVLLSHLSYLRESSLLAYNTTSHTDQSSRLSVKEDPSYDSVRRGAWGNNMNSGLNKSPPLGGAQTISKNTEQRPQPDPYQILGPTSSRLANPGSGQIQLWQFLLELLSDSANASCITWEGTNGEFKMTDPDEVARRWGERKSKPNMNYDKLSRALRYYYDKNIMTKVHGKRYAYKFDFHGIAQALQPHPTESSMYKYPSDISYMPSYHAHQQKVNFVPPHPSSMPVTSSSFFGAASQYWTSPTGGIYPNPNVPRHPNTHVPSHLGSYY
Summary of the method: (§1)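 Human transcription factors fused to GST were expressed in yeast, captured on glutathione beads, given DNA barcodes and pooled with a GST-only negative control. Pools were incubated with 200 nmole of a 16-mer random double-stranded DNA library in Tris/NaCl/DTT/glycerol buffer at room temperature for 30 min. They were then washed, crosslinked with 0.1% formaldehyde, proximity-ligated (BsaI/T4 ligase, 1 h, 37 °C), PCR-amplified and sequenced on an Illumina NextSeq500. Binding signal is each 6-mer's read frequency for a factor divided by its frequency for the GST control.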

ELF1 = ELF1 (Homo sapiens, UniProt P32519 1-619)
Summary of the method: as §1

EHF = target: T2, EHF (Homo sapiens, UniProt Q9NZC4 1-300)
T2 sequence: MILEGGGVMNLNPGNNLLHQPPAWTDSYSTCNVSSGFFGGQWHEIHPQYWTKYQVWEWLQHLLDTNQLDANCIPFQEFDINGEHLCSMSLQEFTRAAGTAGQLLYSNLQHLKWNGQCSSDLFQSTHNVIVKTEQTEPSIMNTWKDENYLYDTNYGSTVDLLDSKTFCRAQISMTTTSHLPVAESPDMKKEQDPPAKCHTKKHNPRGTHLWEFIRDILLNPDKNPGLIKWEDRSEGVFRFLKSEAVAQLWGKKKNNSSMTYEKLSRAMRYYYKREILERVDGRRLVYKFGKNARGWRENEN
Summary of the method: as §1

SPIB = SPIB (Homo sapiens, UniProt Q01892 1-262)
Summary of the method: as §1

SPIC = target: T3, SPIC (Homo sapiens, UniProt Q8N5J4 1-248)
T3 sequence: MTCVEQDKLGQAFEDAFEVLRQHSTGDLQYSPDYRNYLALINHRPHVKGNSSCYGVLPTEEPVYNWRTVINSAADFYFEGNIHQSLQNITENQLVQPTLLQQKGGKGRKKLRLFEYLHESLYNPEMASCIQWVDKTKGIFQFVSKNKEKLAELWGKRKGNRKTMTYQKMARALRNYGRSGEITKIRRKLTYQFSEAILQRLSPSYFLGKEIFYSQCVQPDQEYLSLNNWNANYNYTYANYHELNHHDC
Summary of the method: as §1

ELF4 = ELF4 (Homo sapiens, UniProt Q99607 1-663)
Summary of the method: as §1

ELK4 = target: T4, ELK4 (Homo sapiens, UniProt P28324-2 1-405)
T4 sequence: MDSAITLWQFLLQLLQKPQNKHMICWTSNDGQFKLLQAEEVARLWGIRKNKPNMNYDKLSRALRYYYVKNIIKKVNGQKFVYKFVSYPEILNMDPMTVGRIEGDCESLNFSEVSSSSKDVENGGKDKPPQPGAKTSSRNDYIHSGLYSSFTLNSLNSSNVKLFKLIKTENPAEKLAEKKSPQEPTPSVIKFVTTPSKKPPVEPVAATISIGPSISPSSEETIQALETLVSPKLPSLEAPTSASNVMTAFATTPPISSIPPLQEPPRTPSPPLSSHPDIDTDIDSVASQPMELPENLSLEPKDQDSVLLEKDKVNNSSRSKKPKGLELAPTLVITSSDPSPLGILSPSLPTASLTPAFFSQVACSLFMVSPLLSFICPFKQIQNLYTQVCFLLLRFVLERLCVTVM
Summary of the method: as §1

ETV2 = target: T5, ETV2 (Homo sapiens, UniProt O00321 1-342)
T5 sequence: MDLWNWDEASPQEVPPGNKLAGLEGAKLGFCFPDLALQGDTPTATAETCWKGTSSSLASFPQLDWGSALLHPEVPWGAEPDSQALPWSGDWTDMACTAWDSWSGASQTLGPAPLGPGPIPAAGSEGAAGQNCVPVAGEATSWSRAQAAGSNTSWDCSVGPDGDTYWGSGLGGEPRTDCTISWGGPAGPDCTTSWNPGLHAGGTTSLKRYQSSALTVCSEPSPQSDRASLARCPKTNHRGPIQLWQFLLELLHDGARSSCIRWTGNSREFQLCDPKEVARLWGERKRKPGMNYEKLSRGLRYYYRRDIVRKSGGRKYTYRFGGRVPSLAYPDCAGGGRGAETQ
Summary of the method: as §1

ERF = target: T6, ERF (Homo sapiens, UniProt P50548 1-548)
T6 sequence: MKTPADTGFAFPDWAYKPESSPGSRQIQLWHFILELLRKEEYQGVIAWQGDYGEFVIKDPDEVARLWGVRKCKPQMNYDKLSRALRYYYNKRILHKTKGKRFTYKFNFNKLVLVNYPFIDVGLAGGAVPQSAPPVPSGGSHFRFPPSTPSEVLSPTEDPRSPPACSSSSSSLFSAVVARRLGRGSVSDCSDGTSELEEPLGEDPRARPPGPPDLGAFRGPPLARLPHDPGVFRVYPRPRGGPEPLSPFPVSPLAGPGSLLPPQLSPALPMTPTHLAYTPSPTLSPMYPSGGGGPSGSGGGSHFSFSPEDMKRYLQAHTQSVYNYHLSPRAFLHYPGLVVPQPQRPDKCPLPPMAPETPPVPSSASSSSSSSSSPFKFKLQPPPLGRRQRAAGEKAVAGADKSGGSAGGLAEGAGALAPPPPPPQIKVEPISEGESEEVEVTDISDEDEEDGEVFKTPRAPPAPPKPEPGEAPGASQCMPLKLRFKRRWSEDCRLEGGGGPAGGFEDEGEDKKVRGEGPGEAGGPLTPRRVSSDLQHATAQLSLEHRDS
Summary of the method: as §1

ETV7 = target: T7, ETV7 (Homo sapiens, UniProt Q9Y603 1-341)
T7 sequence: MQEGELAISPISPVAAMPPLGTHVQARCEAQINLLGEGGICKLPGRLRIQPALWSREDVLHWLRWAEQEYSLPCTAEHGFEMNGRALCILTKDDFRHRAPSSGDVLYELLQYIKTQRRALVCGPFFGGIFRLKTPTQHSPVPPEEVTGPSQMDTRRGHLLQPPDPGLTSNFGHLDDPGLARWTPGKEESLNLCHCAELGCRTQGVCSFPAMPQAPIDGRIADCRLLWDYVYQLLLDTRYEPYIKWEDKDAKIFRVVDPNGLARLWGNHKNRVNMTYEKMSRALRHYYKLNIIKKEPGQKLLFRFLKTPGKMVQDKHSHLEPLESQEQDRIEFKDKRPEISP
Summary of the method: as §1

ETV6 = ETV6 (Homo sapiens, UniProt P41212 1-452)
Summary of the method: as §1

ERG = target: T8, ERG (Homo sapiens, UniProt P11308 1-479)
T8 sequence: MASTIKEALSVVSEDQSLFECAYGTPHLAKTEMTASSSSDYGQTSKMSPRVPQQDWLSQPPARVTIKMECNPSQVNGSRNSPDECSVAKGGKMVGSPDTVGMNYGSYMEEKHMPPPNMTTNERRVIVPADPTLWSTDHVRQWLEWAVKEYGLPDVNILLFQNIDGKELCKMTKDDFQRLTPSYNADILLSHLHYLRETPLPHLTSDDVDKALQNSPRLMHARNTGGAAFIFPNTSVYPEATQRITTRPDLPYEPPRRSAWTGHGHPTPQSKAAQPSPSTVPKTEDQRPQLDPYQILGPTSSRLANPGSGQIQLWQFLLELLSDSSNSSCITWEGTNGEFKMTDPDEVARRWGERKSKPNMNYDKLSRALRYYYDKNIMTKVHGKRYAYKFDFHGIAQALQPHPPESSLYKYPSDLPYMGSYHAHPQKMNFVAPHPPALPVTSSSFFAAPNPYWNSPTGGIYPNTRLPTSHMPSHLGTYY
Summary of the method: as §1

ELK3 = target: T9, ELK3 (Homo sapiens, UniProt P41970 1-407)
T9 sequence: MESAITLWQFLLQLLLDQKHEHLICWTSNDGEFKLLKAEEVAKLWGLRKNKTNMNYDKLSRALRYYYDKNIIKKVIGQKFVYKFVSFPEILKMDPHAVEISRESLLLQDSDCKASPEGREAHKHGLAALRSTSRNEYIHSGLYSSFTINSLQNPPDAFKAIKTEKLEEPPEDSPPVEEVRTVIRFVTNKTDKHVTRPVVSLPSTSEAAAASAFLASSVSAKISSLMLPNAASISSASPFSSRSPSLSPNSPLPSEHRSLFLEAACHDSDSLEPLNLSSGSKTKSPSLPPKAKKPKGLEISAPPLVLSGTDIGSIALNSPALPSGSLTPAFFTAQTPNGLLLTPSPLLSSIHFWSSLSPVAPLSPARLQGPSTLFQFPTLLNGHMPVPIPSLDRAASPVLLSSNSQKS
Summary of the method: as §1

ELF3 = target: T10, ELF3 (Homo sapiens, UniProt P78545 1-371)
T10 sequence: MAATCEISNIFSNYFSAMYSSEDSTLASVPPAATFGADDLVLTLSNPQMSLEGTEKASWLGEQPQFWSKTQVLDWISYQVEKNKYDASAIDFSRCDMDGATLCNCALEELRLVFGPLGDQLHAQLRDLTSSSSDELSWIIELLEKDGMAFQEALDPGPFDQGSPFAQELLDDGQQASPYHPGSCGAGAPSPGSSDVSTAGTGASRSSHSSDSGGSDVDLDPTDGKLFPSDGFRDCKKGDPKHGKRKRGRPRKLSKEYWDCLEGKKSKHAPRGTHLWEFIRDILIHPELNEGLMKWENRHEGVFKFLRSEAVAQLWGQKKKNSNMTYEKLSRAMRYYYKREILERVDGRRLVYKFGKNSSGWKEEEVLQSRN
Summary of the method: as §1

ETV1 = ETV1 (Homo sapiens, UniProt P50549 1-477)
Summary of the method: as §1

ELF4, sequence (Q99607 whole entry): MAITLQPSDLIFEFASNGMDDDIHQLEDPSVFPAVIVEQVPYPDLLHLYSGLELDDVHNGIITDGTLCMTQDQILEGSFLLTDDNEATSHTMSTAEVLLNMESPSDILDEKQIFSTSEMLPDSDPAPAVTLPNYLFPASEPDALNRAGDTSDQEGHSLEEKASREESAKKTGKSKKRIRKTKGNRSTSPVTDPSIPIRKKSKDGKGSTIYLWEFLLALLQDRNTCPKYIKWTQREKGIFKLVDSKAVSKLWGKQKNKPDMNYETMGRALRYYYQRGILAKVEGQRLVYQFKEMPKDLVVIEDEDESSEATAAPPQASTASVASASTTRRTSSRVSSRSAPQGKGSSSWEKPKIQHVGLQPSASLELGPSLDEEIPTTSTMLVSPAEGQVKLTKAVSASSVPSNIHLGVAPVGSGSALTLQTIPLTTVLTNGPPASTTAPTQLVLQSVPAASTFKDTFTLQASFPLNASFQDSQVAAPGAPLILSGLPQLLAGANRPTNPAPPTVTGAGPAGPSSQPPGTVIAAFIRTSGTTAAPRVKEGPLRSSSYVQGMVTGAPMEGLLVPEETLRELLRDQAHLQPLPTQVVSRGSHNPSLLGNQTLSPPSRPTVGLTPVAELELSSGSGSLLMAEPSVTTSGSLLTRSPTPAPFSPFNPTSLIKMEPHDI
ETV6, sequence (P41212 whole entry): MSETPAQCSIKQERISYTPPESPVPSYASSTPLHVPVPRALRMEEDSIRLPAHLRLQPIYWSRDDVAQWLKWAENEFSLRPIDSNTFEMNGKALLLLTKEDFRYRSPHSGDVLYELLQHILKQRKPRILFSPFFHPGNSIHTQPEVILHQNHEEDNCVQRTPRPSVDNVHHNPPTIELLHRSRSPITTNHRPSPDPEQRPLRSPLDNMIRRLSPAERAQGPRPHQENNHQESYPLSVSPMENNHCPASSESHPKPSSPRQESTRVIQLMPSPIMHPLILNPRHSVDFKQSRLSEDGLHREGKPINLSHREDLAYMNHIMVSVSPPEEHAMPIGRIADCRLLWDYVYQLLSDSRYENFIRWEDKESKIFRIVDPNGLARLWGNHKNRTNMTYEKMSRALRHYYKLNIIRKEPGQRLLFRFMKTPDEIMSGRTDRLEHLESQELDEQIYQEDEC
ELF1, sequence (P32519 whole entry): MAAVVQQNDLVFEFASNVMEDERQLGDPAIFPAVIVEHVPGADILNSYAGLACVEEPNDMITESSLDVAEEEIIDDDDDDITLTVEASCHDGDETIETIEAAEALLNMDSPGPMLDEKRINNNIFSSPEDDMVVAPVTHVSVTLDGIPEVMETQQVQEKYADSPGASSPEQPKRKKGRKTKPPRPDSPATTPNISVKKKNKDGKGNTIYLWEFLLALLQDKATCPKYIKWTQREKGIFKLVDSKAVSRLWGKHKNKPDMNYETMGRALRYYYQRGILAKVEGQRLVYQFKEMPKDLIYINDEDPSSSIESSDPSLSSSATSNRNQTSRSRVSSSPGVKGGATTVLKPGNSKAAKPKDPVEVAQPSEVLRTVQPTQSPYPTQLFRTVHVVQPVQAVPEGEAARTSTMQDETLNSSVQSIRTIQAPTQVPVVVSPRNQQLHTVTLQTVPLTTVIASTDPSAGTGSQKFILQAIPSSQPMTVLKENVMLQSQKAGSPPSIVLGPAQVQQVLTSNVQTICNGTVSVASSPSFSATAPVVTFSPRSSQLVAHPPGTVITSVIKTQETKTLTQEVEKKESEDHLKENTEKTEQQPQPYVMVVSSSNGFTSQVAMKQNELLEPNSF
SPIB, sequence (Q01892 whole entry): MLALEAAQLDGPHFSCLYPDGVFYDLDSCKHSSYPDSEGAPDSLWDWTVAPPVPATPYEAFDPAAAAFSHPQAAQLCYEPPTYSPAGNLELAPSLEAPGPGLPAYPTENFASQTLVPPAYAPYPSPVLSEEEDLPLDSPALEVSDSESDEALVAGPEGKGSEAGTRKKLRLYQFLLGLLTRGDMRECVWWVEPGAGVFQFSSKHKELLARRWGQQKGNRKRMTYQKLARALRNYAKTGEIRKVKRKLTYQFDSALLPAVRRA
ETV1, sequence (P50549 whole entry): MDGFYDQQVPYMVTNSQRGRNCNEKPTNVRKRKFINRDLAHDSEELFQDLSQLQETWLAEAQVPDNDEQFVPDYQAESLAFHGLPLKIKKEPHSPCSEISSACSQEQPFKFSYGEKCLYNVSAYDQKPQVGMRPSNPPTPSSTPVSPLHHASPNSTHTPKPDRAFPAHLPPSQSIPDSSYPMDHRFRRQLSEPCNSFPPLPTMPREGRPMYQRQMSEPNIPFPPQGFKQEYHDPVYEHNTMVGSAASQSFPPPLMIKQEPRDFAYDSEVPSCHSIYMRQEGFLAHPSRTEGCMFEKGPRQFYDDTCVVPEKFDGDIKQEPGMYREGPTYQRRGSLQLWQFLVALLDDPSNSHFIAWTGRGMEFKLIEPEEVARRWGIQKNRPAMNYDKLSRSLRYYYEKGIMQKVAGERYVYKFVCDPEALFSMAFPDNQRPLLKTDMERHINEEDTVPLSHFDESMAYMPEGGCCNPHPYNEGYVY

Sequence | binding signal (FLI1) | binding signal (ELF1) | binding signal (EHF) | binding signal (SPIB) | binding signal (SPIC) | binding signal (ELF4) | binding signal (ELK4) | binding signal (ETV2) | binding signal (ERF) | binding signal (ETV7) | binding signal (ETV6) | binding signal (ERG) | binding signal (ELK3) | binding signal (ELF3) | binding signal (ETV1)
TAGTTG | 1.04 fold enrichment (6-mer frequency, TF over GST control) | 1.01 fold enrichment (6-mer frequency, TF over GST control) | 1.01 fold enrichment (6-mer frequency, TF over GST control) | 1.02 fold enrichment (6-mer frequency, TF over GST control) | 1 fold enrichment (6-mer frequency, TF over GST control) | 1.01 fold enrichment (6-mer frequency, TF over GST control) | 1.18 fold enrichment (6-mer frequency, TF over GST control) | 1.01 fold enrichment (6-mer frequency, TF over GST control) | 1.07 fold enrichment (6-mer frequency, TF over GST control) | 1.02 fold enrichment (6-mer frequency, TF over GST control) | 1.01 fold enrichment (6-mer frequency, TF over GST control) |  |  |  | 
GTCACG | 1.09 fold enrichment (6-mer frequency, TF over GST control) |  | 1.07 fold enrichment (6-mer frequency, TF over GST control) |  | 1.04 fold enrichment (6-mer frequency, TF over GST control) | 1.07 fold enrichment (6-mer frequency, TF over GST control) | 1.08 fold enrichment (6-mer frequency, TF over GST control) |  | 1.08 fold enrichment (6-mer frequency, TF over GST control) | 1.04 fold enrichment (6-mer frequency, TF over GST control) | 1.04 fold enrichment (6-mer frequency, TF over GST control) | 1.06 fold enrichment (6-mer frequency, TF over GST control) | 1.02 fold enrichment (6-mer frequency, TF over GST control) | 1.02 fold enrichment (6-mer frequency, TF over GST control) | 1.1 fold enrichment (6-mer frequency, TF over GST control)
